Reference: PubChem BioAssay AID1159580 (chemical genetic matrix, 2015)
Out of some 5,500 compounds screened, about 2,000 (36%) were called active. Roughly 18% stayed inconclusive and do not appear here. Rule as the data show it: active = normalized growth mostly below about 0.91 (no sharp cut-off); inconclusive = no clear call, values can overlap the other calls; inactive = mostly above about 0.92. Some of the results follow.

Assay: chemical genetic growth profiling, strain panel (AID 1159580);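 also: tested at 20 µM; growth read once vehicle control cultures reached saturation at 30 °C; 1 = growth at the plate median or of vehicle wells; lower values mean less growth of the strain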
Conditions: S. cerevisiae deletion strains, growth OD

Measured: normalized growth

Cc1cc(C(=O)N(c2ccccc2)C(C)C2CC2)c(Cl)cc1Cl (stereo unspecified)
active: locus YHR030C, strain SLT2, active compounds read low 0.8 | locus YLR113W, strain HOG1, active compounds read low 0.808 | locus YPL256C, strain CLN2, active compounds read low 0.848
inactive: locus YAR019C, strain CDC15, active compounds read low 0.987 | locus YBL105C, strain PKC1, active compounds read low 0.984 | locus YBR135W, strain CKS1, active compounds read low 0.984 | locus YBR136W, strain MEC1, active compounds read low 0.987 | locus YBR160W, strain CDC28, active compounds read low 0.991 | locus YDL017W, strain CDC7, active compounds read low 0.978 | locus YDL028C, strain MPS1, active compounds read low 0.982 | locus YDL101C, strain DUN1, active compounds read low 0.98 | locus YDL108W, strain KIN28, active compounds read low 0.978 | locus YDL132W, strain cdc53, active compounds read low 0.973 | locus YDL214C, strain PRR2, active compounds read low 0.955 | locus YDR052C, strain DBF4, active compounds read low 0.985 | locus YDR054C, strain cdc34, active compounds read low 0.966 | locus YDR226W, strain ADK1, active compounds read low 0.971 | locus YDR477W, strain SNF1, active compounds read low 0.942 | locus YER123W, strain YCK3, active compounds read low 0.943 | locus YER133W, strain GLC7, active compounds read low 0.938 | locus YFL009W, strain cdc4, active compounds read low 0.973 | locus YFL029C, strain CAK1, active compounds read low 0.984 | locus YFR003C, strain YPI1, active compounds read low 0.979 | locus YFR019W, strain FAB1, active compounds read low 0.968 | locus YFR028C, strain CDC14, active compounds read low 0.979 | locus YGR040W, strain KSS1, active compounds read low 0.944 | locus YGR052W, strain FMP48, active compounds read low 0.949 | locus YGR092W, strain DBF2, active compounds read low 0.989 | locus YHR079C, strain IRE1, active compounds read low 0.97 | locus YHR082C, strain KSP1, active compounds read low 0.99 | locus YHR205W, strain SCH9, active compounds read low 0.985 | locus YIL147C, strain SLN1, active compounds read low 0.983 | locus YJL095W, strain BCK1, active compounds read low 0.939 | locus YJL128C, strain PBS2, active compounds read low 0.92 | locus YJL157C, strain FAR1, active compounds read low 0.957 | locus YJR016C, strain ILV3, active compounds read low 0.976 | locus YJR066W, strain TOR1 (second series), active compounds read low 0.921 | locus YJR066W, strain TOR1, active compounds read low 1.03 | locus YKL048C, strain ELM1, active compounds read low 0.966 | locus YKL067W, strain YNK1, active compounds read low 0.955 | locus YKL101W, strain HSL1, active compounds read low 0.953 | locus YKL193C, strain SDS22, active compounds read low 0.977 | locus YKL203C, strain TOR2, active compounds read low 1.01 | locus YLR133W, strain CKI1, active compounds read low 0.965 | locus YLR403W, strain SFP1, active compounds read low 0.993 | locus YML070W, strain DAK1, active compounds read low 0.925 | locus YMR001C, strain CDC5, active compounds read low 0.982 | locus YMR205C, strain PFK2 (second series), active compounds read low 0.958 | locus YMR277W, strain FCP1, active compounds read low 0.972 | locus YNL006W, strain LST8, active compounds read low 0.989 | locus YNL020C, strain ARK1, active compounds read low 0.95 | locus YNL161W, strain CBK1, active compounds read low 0.979 | locus YNL183C, strain NPR1, active compounds read low 1.02 | locus YNL207W, strain RIO2, active compounds read low 0.978 | locus YNL222W, strain SSU72, active compounds read low 0.988 | locus YNL307C, strain MCK1 (second series), active compounds read low 0.941 | locus YOL078W, strain AVO1, active compounds read low 0.98 | locus YOL136C, strain PFK27, active compounds read low 0.936 | locus YOR061W, strain CKA2, active compounds read low 0.958 | locus YOR119C, strain RIO1, active compounds read low 1.02 | locus YOR231W, strain MKK1, active compounds read low 0.95 | locus YOR329C, strain SCD5, active compounds read low 0.984 | locus YPL031C, strain PHO85, active compounds read low 0.939 | locus YPL153C, strain RAD53, active compounds read low 0.921 | locus YPL204W, strain HRR25, active compounds read low 0.918 | locus YPL209C, strain IPL1, active compounds read low 0.985 | locus YPR025C, strain CCL1, active compounds read low 0.991 | locus YPR106W, strain ISR1, active compounds read low 0.982 | locus YPR111W, strain DBF20, active compounds read low 0.97 | strain NNK1, active compounds read low 0.976 | strain TSCII, active compounds read low 0.983
